According to PubChem BioAssay (Tox21):
Records with an inconclusive call do not appear. Values without a mark were called inactive. Calls follow the shape of the full dose curve.

Test: qHTS assay to identify small molecule agonists of the endoplasmic reticulum stress response signaling pathway - cell viability counter screen (AID 1159517); also: nearly all actives have a fitted effect of over 50% in size
Settings: ESRE-bla HeLa viability, CellTiter-Glo luminescence, 5 h; series mostly up to 61 µM; activity change, negative = cytotoxicity: at the top concentration
Description: U.S. Tox21 Program National Center for Advancing Translational Sciences [NCATS] NIH Chemical Genomics Center [NCGC] U.S. Environmental Protection Agency [EPA] National Institutes of Environmental Health Sciences [NIEHS] National Toxicology Program [NTP] U.S. Food and Drug Administration [FDA] Tox21 Assay Overview: Endoplasmic Reticulum (ER) plays an important role in cellular signaling, protein folding/maturation, stress response, lipid biosynthesis, calcium storage and release etc. Under stress conditions, proteins in ER misfold or unfold, and leading to the expression of ER stress responsive genes. ER stress has been associated with a variety of pathophysiological conditions such as cancer, inflammation, neurodegenerative diseases, diabetes, ischemic heart disease etc. To identify the compounds that induce ER stress response, an ER stress reporter cell line, CellSensor ESRE-bla HeLa (Life Technologies, Carlsbad, CA) containing a beta-lactamase reporter gene under control of the Endoplasmic reticulum Stress Response Element (ESRE) was used to screen Tox21 10K compound library. The cytotoxicity of the Tox21 compound library against the ESRE-bla HeLa cell line was tested in parallel by measuring cell viability using the CellTiter-Glo assay in the same wells.
Tox21 Assay Protocol Summary: ESRE-bla HeLa cells were dispensed at 1,500 cells/6 uL of assay medium per well into black wall/clear-bottom 1536-well plates using a Multidrop Combi (ThermoFisher Scientific, Waltham, MA) dispenser. After the assay plates were incubated at 37 C and 5% CO2 for an overnight, 23 nL of compounds dissolved in DMSO, positive controls or DMSO only was transferred to the assay plate by a Pintool station (Kalypsys, San Diego, CA). The assay plates were incubated at 37 C and 5% CO2 for 5 hr. One uL of LiveBLAzer B/G FRET substrate (Life Technologies) was added using a FRD (Flying Reagent Dispenser, Aurora Discovery, San Diego, CA) and the plates were incubated at room temperature for 2 hr. Fluorescence intensity (405 nm excitation, 460 nm and 530 nm emissions) was measured using an Envision plate reader (PerkinElmer, Shelton, CT). For cytotoxicity, 4 ul/well of CellTiter-Glo reagent was added into the assay plates using an FRD. After 30 min incubation at room temperature, the luminescence intensity was measured using a ViewLux plate reader (PerkinElmer).
% is scaled to controls: 0 for no effect and ±100 for the full control effect.

| Compound | activity change, negative = cytotoxicity |
| --- | --- |
| CCc1nccnc1CC | 9.24% [at 28.5 µM] |
| C/C=C(\C)C#N | -10.9% |
| CC(NC(CCc1ccccc1)C(=O)O)C(=O)N1C(=O)N(C)CC1C(=O)O (stereo not given) | 29.4% |
| OC1CCCCC1c1ccccc1 (stereo not given) | 5.21% |
| CC/C=C\CCOC(C)=O | -13.8% |
| N[C@H]1CN(c2c(F)cc3c(=O)c(C(=O)O)cn(C4C[C@H]4F)c3c2Cl)CC12CC2 (stereo not given in full) | -3.26% |
| CN(C)CCCN1c2ccccc2CCc2ccc(Cl)cc21 | -12.5% |
| Nc1c[n+](N2CCOCC2)no1 | 7.32% |
| CC(=O)OCC(=O)[C@@]1(O)CCC2C3CCC4=CC(=O)CC[C@]4(C)C3[C@@H](O)C[C@@]21C (stereo not given in full) | -6.34% |
| CN(C(=O)c1c(O)c2ccccc2n(C)c1=O)c1ccccc1 | 11.9% |
| Nc1nc2c(ncn2COC(CO)CO)c(=O)[nH]1 | -5.88% |
| COc1ccc2c(c1)c(CC(=O)OCC(=O)O)c(C)n2C(=O)c1ccc(Cl)cc1 | 0.96% |
| CCOC(=O)c1ccc(C)cc1 | 3.02% |
| CC(C)c1cc2c(cc1S(=O)(=O)O)[C@@]1(C)CCC[C@@](C)(C(=O)O)[C@@H]1CC2 | -0.278% |
| C[N+](C)(C)CCCCCC[N+](C)(C)C | 0.288% |
| CC(C)(O)C#CC(C)(C)O | 5.87% [at 78.8 µM] |
| CCCc1cc(C(N)=S)ccn1 | 11.7% |
| COc1nc(N)nc2c1ncn2[C@@H]1O[C@H](CO)[C@@H](O)[C@@H]1O | 0.969% |
| CCC(C)S (stereo not given) | 12.1% [at 3.11 µM] |
| O=C1CCCC(=O)C1 | 2.72% |

| Compound | activity change, negative = cytotoxicity |
| --- | --- |
| CCCCCCCCCCCCCCCCC | 1.61% |
| CC(=O)Nc1c(I)cc(I)c(C(=O)O)c1I | -2.71% |
| CC(=O)OCC(CCn1cnc2cnc(N)nc21)COC(C)=O | 10.4% |
| CCOC(=O)CCC(C)=O | 10.6% |
| Nc1cc(=O)[nH]c(N)n1 | 9.57% |
| O=S(O)CO | -5.18% |
| NC(=O)COCCN1CCN(C(c2ccccc2)c2ccc(Cl)cc2)CC1 (stereo not given) | -2.03% |
| ClC(Cl)(Br)Br | -26.5% |
| O=[N+]([O-])c1ccc(F)cc1F | -16.2% [at 78.8 µM] |
| CC(C)(C)NCCNC(C)(C)C | 9.54% |
| CCN1CCC[C@H]1CNC(=O)c1cc(S(N)(=O)=O)ccc1OC | 15.4% |
| CC(C)NCC(O)c1ccc(NS(C)(=O)=O)cc1 (stereo not given) | 0.0043% [at 78.8 µM] |
| CN1N=C(C(N)=O)CCC1=O | 9.99% |
| COC(=O)c1ccc(C)cc1C1=NC(C)(C(C)C)C(=O)N1 (stereo not given) | -9.98% |
| CCn1ccnc1CC1COc2ccccc2O1 (stereo not given) | 1.36% |
| CCC(=O)OC(C)c1ccccc1 (stereo not given) | 15.7% |
| C=CCS(=O)(=O)O | -10.7% |
| CCn1nc(C(=O)O)c(=O)c2cc3c(cc21)OCO3 | -3.75% |
| N[C@H](C(=O)O)c1ccc(O)cc1 | -7.5% [at 28.5 µM] |
| C=CCOCC(CC)(CO)COCC=C | -12.7% |
